Assay results taken from PubChem BioAssay.

Columns and labels:
[1] = biological target: Tumor necrosis factor receptor superfamily member 10B (Homo sapiens) (UniProt O14763); experiment: caspase-8 TRAIL sensitization, hit retest, confirmation, cell-based, NB7+caspase-8, with/without TRAIL, luminescence panel (AID 651596); settings: NB7 neuroblastoma + caspase-8, TRAIL sensitization, luminescence viability, with TRAIL, mean of runs, at 10 µM, stronger effect = higher value
[2] = as above; settings: NB7 neuroblastoma + caspase-8, without TRAIL, luminescence viability, without TRAIL, mean of runs, at 10 µM

Chain of Tumor necrosis factor receptor superfamily member 10B (Homo sapiens) (O14763 whole entry, looked up): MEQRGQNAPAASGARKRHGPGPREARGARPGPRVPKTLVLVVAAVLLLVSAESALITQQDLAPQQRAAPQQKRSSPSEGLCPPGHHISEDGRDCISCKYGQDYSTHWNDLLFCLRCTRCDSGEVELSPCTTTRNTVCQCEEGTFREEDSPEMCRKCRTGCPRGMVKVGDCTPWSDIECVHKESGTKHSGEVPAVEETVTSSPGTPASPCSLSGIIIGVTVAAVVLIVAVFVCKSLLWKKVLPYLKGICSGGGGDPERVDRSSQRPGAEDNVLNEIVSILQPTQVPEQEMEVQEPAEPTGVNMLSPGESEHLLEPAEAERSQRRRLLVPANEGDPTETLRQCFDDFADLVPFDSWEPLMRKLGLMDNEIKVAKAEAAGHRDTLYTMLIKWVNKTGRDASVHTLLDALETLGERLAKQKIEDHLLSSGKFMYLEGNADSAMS

Row | SMILES | activity [1] | activity [2]
1 | COc1ccc(OC)c(Nc2nc(N)nc(CCl)n2)c1 | 99% | 97.5%
2 | COc1ccc(C(=O)Nc2nnc(SCC(=O)NC3CCCC3)s2)c(OC)c1 | 74.1% | 69.8%
3 | Cc1cc(C)c2sc(N(CCCN(C)C)C(=O)c3ccc(S(=O)(=O)N4CCc5ccccc5C4)cc3)nc2c1 | 93.1% | 93.8%
4 | O=C(COC(=O)c1ccccc1C(=O)c1ccc(Cl)c([N+](=O)[O-])c1)NC1CC1 | 98.7% | 99.3%
5 | O=C(CCl)N=c1sccn1Cc1cccc2ccccc12 | 98.8% | 99.1%
6 | COc1cccc(Nc2nc(N)nc(CCl)n2)c1 | 98.4% | 92%
7 | CCc1ccc(-n2nc3cc(C)c(N)cc3n2)cc1 | 64.4% | 51.1%
8 | COc1ccc(/C=C/c2cc(-c3ccc(C)cc3)o[n+]2C)cc1 | 81.8% | 90.6%
9 | Fc1ccccc1-c1ccc(/C=N/Nc2nc3ccccc3[nH]2)o1 | 82.7% | 79.2%
10 | CC(C)C[C@H](NC(=O)c1nc[nH]c1C(=O)N[C@@H](CC(C)C)C(=O)OC(C)(C)C)C(=O)OC(C)(C)C | 72.4% | 63.2%
11 | c1ccc2nc(-c3nc4ccccc4o3)ccc2c1 | 79.6% | 76%
12 | CN(C)S(=O)(=O)c1ccc(-c2cn3ccccc3n2)cc1 | 66.2% | 73.5%
13 | C(=Cc1c[nH]c2ccccc12)c1ccc2ccccc2n1 | 61.1% | 52.8%
14 | O=C(Nc1ccc2c(c1)OCO2)N1CCN(Cc2ccco2)CC1 | 78.8% | 75.2%
15 | O=C(N/N=C/c1cccc(O)c1)c1ccc2c(c1)OCCO2 | 93.8% | 90.7%
16 | Cc1c(C(=O)N2CCc3ccccc32)oc2ccccc12 | 48.2% | 41%
17 | Cc1ccc(S(=O)(=O)N2CCCCC2)cc1NC(=O)Cn1ncc(Cl)c(Cl)c1=O | 98.7% | 99.3%
18 | COc1ccc(-c2cc3cc4c(cc3cn2)OCO4)cc1 | 60.3% | 52.8%
19 | Nc1ccc(C(=O)NN2C(=O)[C@H](Cl)C2c2ccc(Cl)cc2)cc1 (stereo partly drawn) | 99.3% | 99.5%
20 | CC(C)(C)c1ccc(NC(=O)c2ccsc2)cc1 | 73.7% | 71.9%
21 | Cc1ccc2oc(/N=C(\N)NC(=O)C3CC3)nc2c1 | 56.4% | 71%
22 | Nc1cnnc(N/N=C\c2ccccc2)c1Cl | 22.9% | 19.8%
23 | CC(C)C[C@H]1CNC(=S)N1C[C@H]1CCCN1C[C@H](Cc1ccccc1)N1C[C@H](Cc2ccc(O)cc2)N(CC2CCCCC2)C1=S | -0.175% | -1.23%
24 | Cc1ccc(/C=C(\C#N)c2nc3ccccc3[nH]2)s1 | 69.8% | 72%

Row | SMILES | activity [1] | activity [2]
25 | CC(C)(C)OC(=O)NCCCCCc1cn([C@@H](CO)C(=O)NCCCCCCCCCCC(=O)N2CCN(C(=O)OC(C)(C)C)CC2)nn1 | 61.7% | 42.1%
26 | COc1ccc(N=C2S/C(=C\c3ccc(Cl)c([N+](=O)[O-])c3)C(=O)N2CCN(C)C)cc1 | 65% | 90.2%
27 | c1ccc(-c2cc3cc4c(cc3cn2)OCO4)cc1 | 43.8% | 29%
28 | Cc1cc(N/N=C/c2ccccc2Cl)nc(NCc2ccccc2)n1 | 37.5% | 34.1%
29 | Cc1cccnc1NC(=S)NC(=O)c1cccs1 | 73.2% | 66.8%
30 | Oc1ccc(-c2nnc(SCC3CCCCC3)o2)cc1 | 70.1% | 84.3%
31 | CCc1nnc(NC(=O)CSc2nc3c(cc2C#N)CCC3)s1 | 73.7% | 70.8%
32 | Cc1ccc(-c2nc(N/N=C/c3cccc([N+](=O)[O-])c3)c3ccccc3n2)cc1 | 70.8% | 63.5%
33 | O=C(Nc1nc2c(s1)CCCC2)c1cccs1 | 71.3% | 82.1%
34 | COc1cc(/C=N/NC(=O)COc2ccc(C)cc2)ccc1OC(=O)c1cccs1 | 58.4% | 48.5%
35 | COc1ccc(C(=O)Nc2ccccc2C(=O)N/N=C/c2ccncc2)cc1OC | 97.7% | 96.3%
36 | C=C1C(=O)c2sccc2C(c2ccc(OC)c(OC)c2)C1COC(C)=O (stereo not drawn) | 98.2% | 99.2%
37 | N#C/C(=C\c1cc(Cl)cc(Cl)c1O)C(=O)NC1CCCCC1 | 26.5% | 47.6%
38 | O=C(CSc1nnc(-c2ccc(Br)cc2)o1)Nc1cccc(C(=O)O)c1 | 60.1% | 68.1%
39 | C(=N\NC1=Nc2cccc3cccc1c23)/c1ccccn1 | 50.6% | 43%
40 | Cc1cccc(Cn2ncc(Cl)c(Cl)c2=O)c1 | 92.2% | 98.9%
41 | CCN1CCN(c2ccc(S(=O)(=O)N3CCCCC3)cc2NC(=O)c2ccc([N+](=O)[O-])o2)CC1 | 59.8% | 61.9%
42 | CCOC(=O)c1c(CSC(=N)N)n(-c2ccc(C)cc2)c2cc(Br)c(OC(C)=O)cc12 | 90.7% | 81.3%
43 | O=C(Nc1nnc(/N=C/c2ccco2)s1)c1ccc(F)cc1 | 39.8% | 28.4%
44 | O=C(Nc1ccc2nc3ccccc3nc2c1)c1ccccc1 | 47% | 32.9%
45 | CC(C)(C)c1ccc(-c2cn(-c3ccc(Br)cc3)c3[n+]2CCCS3)cc1 | 71.9% | 55.1%
46 | COC(=O)Cn1c(=O)c(C(=O)CCl)c(N)n(Cc2ccccc2)c1=O | 93.6% | 94.7%
47 | N/C(=N\OC(=O)c1ccccc1Cl)c1cccnc1 | 67.2% | 70.6%
48 | CC[C@@H](C)[C@H](CNC)NC[C@@H](Cc1cccc2ccccc12)NCCc1cccc(C(F)(F)F)c1 | 86.9% | 97.8%

Row | SMILES | activity [1] | activity [2]
49 | Cc1ccc2nc(-c3cccc(N)c3)[nH]c2c1 | 71.5% | 59.6%
50 | Clc1ccc(-c2nnc(SCc3ccon3)o2)c(Cl)c1 | 51.8% | 58.7%
51 | Cc1cccc(/C(N)=N/OC(=O)c2ccc(Cl)cc2Cl)c1 | 97.3% | 91.8%
52 | Cc1nc2cc(-c3ccccc3)nn2c(N)c1-c1ccccc1 | 59% | 44.4%
53 | CCn1cc(-c2cc(C(=O)O)c3ccccc3n2)cn1 | 65% | 58.2%
54 | O=C(/C=C\Nc1ccccn1)c1ccccc1 | 55.4% | 53.2%
55 | O=C(Cn1ncc(Cl)c(Cl)c1=O)Nc1ccc2c(c1)OCO2 | 99.5% | 99.5%
56 | Cc1cccc(/C(N)=N/OC(=O)c2ccoc2C)c1 | 90.8% | 91.8%
57 | CN(c1ccccc1)S(=O)(=O)c1ccc(NC(=O)c2nc(S(C)(=O)=O)ncc2Cl)cc1 | 80.7% | 99.3%
58 | O=C(CCl)Nc1c(C(=O)Nc2ccc3c(c2)OCCO3)oc2ccccc12 | 93.3% | 90.3%
59 | COc1cc(C2CC(c3cccs3)=NN2C(=O)CCl)ccc1OC(F)F (stereo not drawn) | 99.5% | 99.5%
60 | COc1cccc(-c2nnc(Nc3nc4c(F)cccc4s3)o2)c1 | 81.2% | 84.2%
61 | CCc1ccc(C2=NNC(=Nc3cccc(S(=O)(=O)N(C)C)c3)SC2)cc1 | 76.8% | 75%
62 | O=C(CCl)Nc1ccccc1C(=O)Nc1ccc2c(c1)OCO2 | 74.1% | 73.8%
63 | N#Cc1nc(Nc2cccc(Cl)c2)c2ncn(C3CCCC3)c2n1 | 76.7% | 57.3%
64 | CNc1ncnc(Sc2nc(N)nc3nc[nH]c23)c1[N+](=O)[O-] | 72% | 77.6%
65 | O=C(Nc1ccc(Cl)c(Cl)c1)Nc1ccccc1C(=O)O | 44.6% | 42.5%
66 | Nc1nc(N)c(-c2cccc(C(F)(F)F)c2)c(Cc2cccc(C(F)(F)F)c2)n1 | 81.6% | 80.7%
67 | CCCc1ccc(-c2cc(C(=O)Nc3ccc([N+](=O)[O-])cn3)c3ccccc3n2)cc1 | 43.2% | 33.6%
68 | COc1ccc(NC(=O)N2CCc3ccccc32)cc1 | 64.4% | 64%
69 | CC(C)c1ccc(NC(=O)Nc2nc(C(N)C3CCCCC3)cs2)cc1 (stereo not drawn) | 92.2% | 99.3%
70 | CCc1nc(N2CCN(C(=O)CCl)CC2)c2c3c(sc2n1)CC(C)CC3 (stereo not drawn) | 99.3% | 91.5%
71 | CC(C)[C@@H](CO)NC(=O)c1ccc2c3n(nc2c1)-c1ccccc1CO3 | 71.1% | 71.6%
72 | O=C1c2ccccc2NC(c2ccc3c(c2)OCCO3)N1c1ccc2c(c1)OCCO2 (stereo not drawn) | 44.2% | 51.8%

Row | SMILES | activity [1] | activity [2]
73 | O=C(N/N=C1\CCc2ccccc21)c1ccccc1O | 53.7% | 62.4%
74 | Fc1cccc(C2NN=C(c3ccccc3)S2)c1 (stereo not drawn) | 58.6% | 58.5%
75 | COc1ccc(OC)c(NC(=O)c2nc(S(=O)(=O)Cc3ccccc3)ncc2Cl)c1 | 97% | 98.9%
76 | Cc1cc(C)nc(Nc2nc(-c3ccccc3)cs2)n1 | 72.5% | 71.3%
77 | Cc1ccc(CS(=O)(=O)c2ncc(Cl)c(C(=O)Nc3ccc(OC(F)F)cc3)n2)cc1 | 5.62% | -6.55%
78 | CN1CCN(Cc2nc3ccccc3c(=O)n2Cc2nc(-c3ccc4ccccc4c3)cs2)CC1 | 67.3% | 91.5%
79 | CC(C)c1onc(C(=O)N2CCN(c3ccc(F)cc3)CC2)c1[N+](=O)[O-] | 78.8% | 87.6%
80 | O=C(Nc1ccc2nc(-c3ccco3)[nH]c2c1)c1cccs1 | 72.4% | 80.6%
81 | Cc1ccc(C(=O)N/C(=C\c2ccc(-c3ccccc3[N+](=O)[O-])o2)C(=O)NCCCN2CCOCC2)cc1 | 24.6% | 48.9%
82 | Oc1ccc(-c2nc3ccccc3s2)cc1 | 47.5% | 47.9%
83 | Cc1ccc2nc(-c3ccc(NC(=O)COC(=O)c4ccc(Br)o4)cc3)sc2c1 | 62% | 67.4%
84 | CC1CCc2cc(F)ccc2N1C(=O)CCl (stereo not drawn) | 99.3% | 98.8%
85 | CCCCn1c(=O)[nH]c(=O)c2c1nc(Cn1ncc(Cl)c(Cl)c1=O)n2CCC | 98.7% | 99%
86 | Cc1nc2c(ccc3nc(NC(=O)c4ccc5c(c4)OCCO5)sc32)s1 | 82.8% | 84.3%
87 | Cc1cc(NCCCn2ccnc2)n2ncc(-c3ccc(Cl)cc3)c2n1 | 45.8% | 48.5%
88 | COc1ccc(C(C(=O)NC2CCCCC2)N(C(=O)CCl)c2ccccc2Cl)cc1 (stereo not drawn) | 98.8% | 97.2%
89 | COc1ccc(C(=O)Nc2cccc(/C=C/c3nc4ccccc4c(=O)[nH]3)c2)cc1 | 73.5% | 60.9%
90 | CN(C)C=Nc1ccc2nc3c(cc2c1)[nH]c1ccccc13 | 76.7% | 76.3%
91 | Clc1ccccc1CSc1nc2ccncc2[nH]1 | 79% | 79.3%
92 | COc1ccc2nc(NC(=O)c3ccccc3F)sc2c1 | 78.1% | 73.8%
93 | COc1cccc(/C=C/C(=O)Nc2ccc3c(c2)OCCO3)c1OC | 83.7% | 82%
94 | Fc1ccc(-c2nnc(-c3ccc(Cl)cc3Cl)o2)cc1 | 85.4% | 84.5%
